Measurements: PubChem BioAssay
For some assays here: Potency and affinity values are given separately. Records with an inconclusive call do not appear. Unmarked numbers belong to inactive results. The list shows a part of the results. Entries that show only a call come without a potency. The source made the active and inactive calls. Unless noted, how the calls were made is not given here.

Tests used:
[1] = RMG-1 ovarian cancer cell viability loss – cherry-pick, dose response (AID 687029;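 active means signal drop whose fitted half-maximal concentration is at most twice the top valid dose, in every test run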;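 further: cells exposed to compound for 96 hours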)
[2] = general cell-killing toxicity readout – plate reader, dry powder samples, cytotoxicity control for PAX8 inhibitor project, dose response (AID 743021)
[3] = small-molecule DNA binding by polarization – biochemical, fluorescence polarization, cherry-pick, counter-screen for EWS/Fli inhibitor project, dose response (AID 720586;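 active means fitted curve reaches a 35% signal fall AC35 below twice the sample's top valid tested dose, actives reach about 48 µM in these data; inactive means the rest, including activity in the rising direction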;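 further: lower polarization ratio signals compound binding to DNA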)
[4] = toxicity toward HepG2 liver cells – cell-based, plate reader, cherry-pick, antagonist series, cytotoxicity control, dose response (AID 743416)
[5] = A549 cell cytotoxicity, dose response, cytotoxicity control, plate reader, cherry-pick, antagonist series (AID 743412)
[6] = CMV-driven luciferase expression suppression in HEK293 – cell-based, luminescence, dry powder, counter-screen for Pax8 inhibitor project, dose response (AID 743020;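 active means signal-lowering compounds whose fitted half-maximal concentration is at or below twice the top tested dose in every run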;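 further: HEK293 cells stably expressing the CMV luciferase reporter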)
[7] = IGROV1 cell killing – plate reader, dry powder samples, PAX8 inhibitor project, dose response (AID 743043);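 further: more negative means fewer viable cells or more cytotoxicity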
[8] = OVCAR-3 cell viability loss – plate reader, dry powder samples, PAX8 inhibitor project, dose response (AID 743044); details: max activity: at 35 µM, hits give low values unless noted
[9] = toxicity toward immortalized ovarian surface epithelium – cell-based, plate reader, dry powder samples, cytotoxicity control for PAX8 inhibitor project, dose response (AID 743045);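 further: more negative values mean more cell killing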
[10] = A2780 cell killing – plate reader, dry powder samples, cytotoxicity control, dose response (AID 743046)
[11] = OVCAR8 cell viability loss – plate reader, dry powder samples, PAX8 project, dose response (AID 743197)

## O=C(Cn1ncc(Cl)c(Cl)c1=O)N1CCN(S(=O)(=O)c2ccc3ccccc3c2)CC1
[1]
  outcome: inactive
[2]
  outcome: inactive

## CC1=CC(C)(C)N2C(=O)C3(NCCc4c3[nH]c3ccccc43)c3cc(C)cc1c32 (stereo not drawn)
[1]
  outcome: inactive
[2]
  outcome: inactive

## COc1cc2c(c(OC)c1OC)-c1ccc(OC)c(=O)cc1[C@@H](NC(C)=O)CC2
[1]
  outcome: inactive
[2]
  outcome: inactive

## CC(=O)c1cc(NC(=O)c2cccc(C(F)(F)F)c2)c(=O)oc1C
[1]
  outcome: inactive
[2]
  outcome: inactive

## CCN(CC)S(=O)(=O)c1cccc(NC(=O)Nc2cccc(C(F)(F)F)c2)c1
[1]
  outcome: inactive
[2]
  outcome: inactive

## CCCCCC(CC(=O)NO)C(=O)NC(C(=O)N1CCCC1CO)C(C)C (stereo not drawn)
[1]
  outcome: inactive
[2]
  outcome: inactive

## O=C(c1ccc(Br)cc1)c1cc([N+](=O)[O-])ccc1N1CCCCC1
[1]
  outcome: inactive
[2]
  outcome: inactive

## C=CCN1C(=O)/C(=C/c2ccc(OC(C)=O)c(OCC)c2[N+](=O)[O-])SC1=S
[1]
  outcome: inactive
[2]
  outcome: inactive

## CN(/N=C/c1ccc(O)cc1O)c1nc(-c2ccccc2)cc(-c2ccccc2)n1
[1]
  outcome: inactive
[2]
  outcome: inactive

## Cn1c(=O)[nH]c(=O)c2c1nc([N+](=O)[O-])n2Cc1ccccc1
[1]
  outcome: inactive
[2]
  outcome: inactive

## COc1ccc(-c2csc(NC(=O)c3ccccc3NS(=O)(=O)c3ccc(F)c(F)c3)n2)cc1
[1]
  outcome: inactive
[2]
  outcome: inactive

## CN(C)c1ncnc2c1nnn2C1OC(CO)C(O)C1O (stereo not drawn)
[1]
  outcome: inactive
[2]
  outcome: inactive

## Oc1ccc(Cc2ccccc2)c2cccnc12
[1]
  outcome: inactive
[2]
  outcome: inactive

## COC(=O)[C@H]1[C@@H](O)[C@@]2(O)c3c(OC)cc(OC)cc3O[C@@]2(c2ccc(OC)cc2)[C@@H]1c1ccc(F)cc1
[1]
  outcome: inactive
[2]
  outcome: inactive

## C[C@@H]1CN([C@@H](C)CO)C(=O)Cc2cc(NC(=O)Nc3ccc(C(F)(F)F)cc3)ccc2O[C@@H]1CN(C)S(=O)(=O)c1ccc(Cl)cc1
[1]
  outcome: inactive
[2]
  outcome: inactive

## Oc1ccc(C[C@H]2CNC(=S)N2CC2CCCN2C[C@H](Cc2ccc(O)cc2)N2C[C@H](Cc3ccc(O)cc3)N(CC3CCCCCC3)C2=S)cc1 (stereo partly drawn)
[1]
  outcome: inactive
[2]
  outcome: inactive

## COc1ccc(C[C@H](N)C(=O)N[C@H]2[C@@H](O)[C@H](n3cnc4c(N(C)C)ncnc43)O[C@@H]2CO)cc1
[1]
  outcome: inactive
[2]
  outcome: inactive

## Cc1ccc(S(=O)(=O)N2CCCCC2)cc1NC(=O)Cn1ncc(Cl)c(Cl)c1=O
[1]
  outcome: inactive
[2]
  outcome: inactive

## COc1cc(CNc2ncnc3c2ncn3[C@H]2CN(Cc3ccc(-c4ccccc4)cc3)C[C@@H](CO)O2)cc(OC)c1OC
[1]
  outcome: inactive
[2]
  outcome: inactive

## CCN(CC)CCCNc1nc2ccccc2c2[nH]c3ccc(OC)cc3c12
[1]
  outcome: inactive
[2]
  outcome: inactive

## COc1ccc(/C=C/C(=O)c2cc(F)ccc2OC(=O)c2ccccc2C)cc1OC
[1]
  outcome: inactive
[2]
  outcome: inactive

## COc1cccc2c1C(=O)c1c(O)c3c(c(O)c1C2=O)C[C@@](O)(C(C)=O)C[C@@H]3O[C@H]1C[C@H](N)[C@H](O)[C@H](C)O1
[1]
  outcome: inactive
[2]
  outcome: inactive

## COc1cc(C2C(C#N)=C(N)Oc3cc4c(cc32)OCO4)cc(OC)c1OC (stereo not drawn)
[1]
  outcome: inactive
[2]
  outcome: inactive

## Oc1c(Cl)cc(CN2CCOCC2)c2cccnc12
[1]
  outcome: inactive
[2]
  outcome: inactive

## CC(C)(C)N(Cc1ccc2c(c1)OCO2)C(=O)/C=C\S(=O)c1ccccc1 (stereo not drawn)
[1]
  outcome: inactive
[2]
  outcome: inactive

## C[C@H]1CN([C@@H](C)CO)S(=O)(=O)c2ccc(C#Cc3ccncc3)cc2O[C@@H]1CN(C)C(=O)Nc1ccc2c(c1)OCO2
[3]
  AC35: inactive

## COc1ccccc1C#Cc1ccc([C@H]2[C@H](C#N)N(C(=O)C3CCCC3)[C@H]2CO)cc1
[4]
  outcome: inactive

## O=C(CN1C(=O)c2ccccc2S1(=O)=O)c1ccc2c(c1)OCCO2
[4]
  outcome: inactive

## N#C[C@@H]1[C@H](c2ccc(C#Cc3cccc(F)c3)cc2)[C@@H](CO)N1C(=O)C1CCCC1
[5]
  outcome: inactive

## CC1(Cc2ccc(OC(F)(F)F)cc2)C(=O)Nc2ccc(S(=O)(=O)NC3CCCCC3)cc21 (stereo not drawn)
[6]
  outcome: inactive
[2]
  outcome: inactive

## C[C@@H]1CCCCO[C@H](CN(C)Cc2ccc(C(F)(F)F)cc2)[C@H](C)CN([C@H](C)CO)C(=O)c2cc(NS(=O)(=O)c3ccccc3)ccc2O1
[6]
  outcome: inactive
[2]
  outcome: inactive
[7]
  outcome: inactive
[8]
  max activity: -11.2%
[9]
  outcome: inactive
[10]
  outcome: inactive

## C[C@@H]1CCCCO[C@H](CN(C)Cc2ccc(Cl)c(Cl)c2)[C@H](C)CN([C@@H](C)CO)C(=O)c2cc(NC(=O)Nc3ccccc3)ccc2O1
[6]
  outcome: inactive
[2]
  outcome: inactive
[7]
  outcome: inactive
[8]
  max activity: 4.55%
[9]
  outcome: inactive
[10]
  outcome: inactive
[11]
  outcome: inactive

## C[C@@H]1CN([C@H](C)CO)C(=O)c2cc(NC(=O)Nc3ccc(F)cc3)ccc2O[C@@H](C)CCCCO[C@@H]1CN(C)Cc1ccc2c(c1)OCO2
[6]
  outcome: inactive
[2]
  outcome: inactive
[7]
  outcome: inactive
[8]
  max activity: -19.6% [at 4.2 µM, hits give low values]
[9]
  outcome: inactive
[10]
  outcome: inactive

## CCOc1ccc(NC(=O)Nc2cc(OCC(F)(F)F)cc(OCC(F)(F)F)c2)cc1
[6]
  outcome: inactive
[2]
  outcome: inactive

## Cc1ccc(-c2csc3ncnc(Sc4nnc(CN5CCCCCC5=O)o4)c23)cc1
[6]
  outcome: inactive
[2]
  outcome: inactive

## CCOc1ccc(C(CN2CCOCC2)C(C)=O)cc1OC (stereo not drawn)
[6]
  outcome: inactive
[2]
  outcome: inactive

## C[C@@H]1CN([C@H](C)CO)C(=O)Cc2cc(NC(=O)Nc3ccc(F)cc3)ccc2O[C@H]1CN(C)Cc1ccc(Cl)c(Cl)c1
[6]
  outcome: inactive
[2]
  outcome: inactive
[7]
  outcome: inactive
[8]
  max activity: 19.8% [at 0.5 µM, hits give low values]
[9]
  outcome: inactive
[10]
  outcome: inactive
[11]
  outcome: inactive

## O=C(Nc1ccccc1)NN(C(=O)CCl)c1ccccc1
[6]
  outcome: inactive
[2]
  outcome: inactive

## C[C@@H]1CN([C@@H](C)CO)C(=O)Cc2cc(NC(=O)NC3CCCCC3)ccc2O[C@@H]1CN(C)Cc1ccc(-c2ccccc2)cc1
[6]
  outcome: inactive
[2]
  outcome: inactive
[7]
  outcome: inactive
[8]
  max activity: 0% [hits give low values]
[9]
  outcome: inactive
[11]
  outcome: inactive

## COc1cccc(S(=O)(=O)N2CC[C@H]3[C@@H](CO)N(C)c4ccc(C#Cc5ccc(F)cc5)cc4[C@H]32)c1
[6]
  outcome: inactive
[2]
  outcome: inactive
[7]
  outcome: inactive
[8]
  max activity: -17.2%
[9]
  outcome: inactive
[10]
  outcome: inactive
[11]
  outcome: inactive

## N#Cc1ccc(-c2ccc(C3[C@@H]4CN(C(=O)C5CC5)C[C@H]3N4)cc2)cc1 (stereo partly drawn)
[6]
  outcome: inactive
[2]
  outcome: inactive

## COc1ccc(-c2nc3c(c(SCC(=O)Nc4cccc(O)c4)n2)Cc2c(CO)cnc(C)c2O3)cc1
[6]
  outcome: inactive
[2]
  outcome: inactive

## OCCCNc1nccc(-c2cc(Nc3cccc(Cl)c3)ncn2)n1
[6]
  outcome: inactive
[2]
  outcome: inactive

## C[C@@H]1CCCCO[C@@H](CN(C)Cc2ccc(C(F)(F)F)cc2)[C@@H](C)CN([C@@H](C)CO)C(=O)c2cc(NS(=O)(=O)c3ccc(F)cc3)ccc2O1
[6]
  outcome: inactive
[2]
  outcome: inactive
[7]
  outcome: inactive
[8]
  max activity: -6.83% [at 16 µM, hits give low values]
[9]
  outcome: inactive
[10]
  outcome: inactive
[11]
  outcome: inactive

## COc1ccc(C2=NNC(=Nc3cc(S(=O)(=O)N(C)C)ccc3C)SC2)c(OC)c1
[6]
  outcome: inactive
[2]
  outcome: inactive

## O=C(NC12CC3CC(CC(C3)C1)C2)c1ccc([N+](=O)[O-])o1
[6]
  outcome: inactive
[2]
  outcome: inactive

## COc1ccc(NC(=O)Nc2ccc3c(c2)C(=O)N([C@@H](C)CO)C[C@@H](C)[C@@H](CN(C)CC2CCCCC2)OCCCC[C@@H](C)O3)cc1
[6]
  outcome: inactive
[2]
  outcome: inactive
[7]
  outcome: inactive
[8]
  max activity: -9.76% [at 4.2 µM, hits give low values]
[9]
  outcome: inactive
[10]
  outcome: inactive
[11]
  outcome: inactive

## O=C(Nc1ccc(N2CCN(C(=O)c3ccccc3)CC2)cc1)c1ccc([N+](=O)[O-])o1
[6]
  outcome: inactive
[2]
  outcome: inactive

## C[C@@H]1CCCCO[C@@H](CN(C)C(=O)Nc2cccc3ccccc23)[C@H](C)CN([C@H](C)CO)C(=O)c2cc(NS(=O)(=O)c3ccccc3)ccc2O1
[6]
  outcome: inactive
[2]
  outcome: inactive
[7]
  outcome: inactive
[8]
  max activity: 28.6% [at 2.1 µM, hits give low values]
[9]
  outcome: inactive
[10]
  outcome: inactive

## O=S(=O)(c1ccccc1F)N1CC[C@@H]2[C@@H](CO)Nc3ccc(C4=CCCCC4)cc3[C@@H]21
[6]
  outcome: inactive
[2]
  outcome: inactive
[7]
  outcome: inactive
[8]
  max activity: 10.3% [at 4.2 µM, hits give low values]
[9]
  outcome: inactive
[10]
  outcome: inactive
[11]
  outcome: inactive

## Cc1nc(Nc2nc(CSc3nc4ccccc4[nH]3)cc(=O)[nH]2)nc2ccccc12
[6]
  outcome: inactive
[2]
  outcome: inactive

## COc1ccc(NC(=O)Nc2ccc3c(c2)CC(=O)N([C@H](C)CO)C[C@@H](C)[C@@H](CN(C)Cc2ccc(Oc4ccccc4)cc2)O3)cc1
[6]
  outcome: inactive
[2]
  outcome: inactive
[7]
  outcome: inactive
[8]
  max activity: -8.95% [at 16 µM, hits give low values]
[9]
  outcome: inactive
[10]
  outcome: inactive
[11]
  outcome: inactive

## Cc1noc(C)c1S(=O)(=O)N(C)C[C@@H]1OCCCC[C@H](C)Oc2ccc(NS(=O)(=O)c3ccc(Cl)cc3)cc2C(=O)N([C@H](C)CO)C[C@@H]1C
[6]
  outcome: inactive
[2]
  outcome: inactive
[7]
  outcome: inactive
[8]
  max activity: -11.5% [at 0.5 µM, hits give low values]
[9]
  outcome: inactive
[10]
  outcome: inactive
[11]
  outcome: inactive
